High-throughput results as filed in PubChem BioAssay.
This is a sample that favours compounds with a hit; in the whole collection about 4.5% have one here.
hcDAF-12 act: activators of H. contortus DAF-12 nuclear receptor | AID 652067 | HEK293 hcDAF-12 lit1-tk-luc reporter, luminescence; 0% DMSO, 100% Δ7-dafachronic acid | activation, % at 6.8 µM | 1.4% of 370,000 active;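 active = activation above the mean of all tested compounds plus 3 SD, cut at about 5.5% in these data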;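 also: 100% = response to 3 µM Δ7-dafachronic acid high control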
DAX1 inh-1: NR0B1 (DAX1) inhibition. P51843. HEK293 Gal4-DAX1 luciferase reporter, luminescence. inhibition, % at 6.75 µM. 0.99% of 340,000 active;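 active = inhibition above the mean over all tested compounds plus 3 SD, cut at about 4.2% in these data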;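 also: 0% = DAX1-transfected cells with DMSO and 100% = empty-vector control cells with DMSO; inhibition shows as a rise in luminescence from relieved DAX1 repression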
Target sequence (P51843 207-470 limits assumed): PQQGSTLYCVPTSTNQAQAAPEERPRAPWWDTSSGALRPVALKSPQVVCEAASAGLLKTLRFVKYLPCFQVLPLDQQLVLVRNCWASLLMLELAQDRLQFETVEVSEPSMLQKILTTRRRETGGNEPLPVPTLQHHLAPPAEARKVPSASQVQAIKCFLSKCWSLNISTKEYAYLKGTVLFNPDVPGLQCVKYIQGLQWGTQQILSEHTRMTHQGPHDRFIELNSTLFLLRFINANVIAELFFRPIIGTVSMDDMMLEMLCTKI
FXN GAA850 act: frataxin GAA850 promoter activation | 0.56% of 360,000 active | activation, % at 6 µM | HEK293 lucGAA850 FXN promoter luciferase reporter, 24 h; percent of 10 µM SAHA response;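 active = activation above the average of all compounds screened plus 3 SD, cutoff fixed separately per campaign, cut at about 7.5% in these data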;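 also: 0% = DMSO wells and 100% = 10 µM SAHA wells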
ssDAF12 agonist: activators of S. stercoralis DAF-12 nuclear receptor; HEK293 ssDAF-12/GRIP1 lit1-tk-luc reporter, luminescence; % of 3 µM dafachronic acid response; activation, % at 6.8 µM; 1% of 370,000 active;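 active = activation above the mean over all tested compounds plus 3 SD, cut at about 0.9% in these data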;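 also: 0% = DMSO-only wells and 100% = 3 µM delta7-dafachronic acid wells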
DAX1 inh-2: inhibitors of DAX1 repression of SF-1 activated StAR promoter; HEK293T StAR-luciferase reporter, SF-1/DAX-1 repression relief; inhibition, % at 6.8 µM; 1.1% of 370,000 active; AID 652010;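 active = inhibition above the mean over all tested compounds plus 3 SD, cut at about 3.6% in these data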;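 also: 0% = DAX-1 cells with DMSO and 100% = cells lacking DAX-1 with DMSO; higher inhibition means more luminescence from relief of DAX-1 repression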
hgDAF12 agonist: agonists of H. glycines DAF-12 nuclear receptor | HEK293 GAL4-hgDAF12 UAS-luciferase reporter, agonist luminescence; normalized to butyrate control | activation, % at 6.8 µM | 1.8% of 370,000 active | AID 687014;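 active = activation above a cutoff set at the mean of all screened compounds plus 3 SD, cut at about 10% in these data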;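 also: 0% = DMSO wells and 100% = sodium butyrate wells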
GAA30 FXN cntr: activates GAA30 frataxin promoter, counter-screen for GAA850 activators | shares compounds with FXN GAA850 act | HEK293 lucGAA30 FXN promoter luciferase, 24 h; DMSO = 0%, 5 µM ipriflavone = 100% | activation, % at 6 µM | 66% of 1,900 active | AID 588350;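 active = mean activation above the mean of solvent-only control wells plus 3 SD, cut at about 22% in these data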;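 also: counterscreen of GAA850 promoter hits where activity marks nonselective or luminescence artifacts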
GAA850 confirm: GAA850 FXN promoter activation confirmation; shares compounds with FXN GAA850 act; HEK293 lucGAA850 FXN promoter luciferase reporter, 24 h; 100% = activation by SAHA; activation, % at 6 µM; 86% of 1,900 active;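 active = mean activation above a set limit taken from the primary screen, cut at about 8% in these data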;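 also: 0% = DMSO wells and 100% = 10 µM SAHA wells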
Starred values were filed as active, the others as inactive; · = no result given.

SMILES	hcDAF-12 act	DAX1 inh-1	FXN GAA850 act	ssDAF12 agonist	DAX1 inh-2	hgDAF12 agonist	GAA30 FXN cntr	GAA850 confirm
Cc1ccc(NC(=O)CCc2nnc3ccc(N4CCOCC4)nn23)cc1C	1	0	13*	-1	0	0	11	3
COCCNC(=O)NC1(C(F)(F)F)Oc2ccc(Cl)cc2O1 (stereo unspecified)	-1	0	15*	-1	-1	-8	17	11*
O=C(N/N=C/c1ccccn1)c1cccc([N+](=O)[O-])c1	0	0	9.2*	-2	0	3	-38	7
Cc1ccsc1/C=N/Nc1ncnc2nc[nH]c12	2	4.6*	13*	-1	3	3	129*	48*
c1cc(-c2nnc3n2N=C(c2ccc4c(c2)OCO4)CS3)ccn1	-3	·	·	-2	-3	3	·	·
CCOc1cc([N+](=O)[O-])c2nc(N)sc2c1	-1	0	7.9*	-1	0	-1	39*	19*
COc1ccc(OC)c(CN2C(=O)CCCC2(C)c2nnnn2C2CCCC2)c1 (stereo unspecified)	0	·	·	-1	0	3	·	·
O=C(O)c1ccccc1N/N=C/c1cc(Br)cc(Br)c1O	2	5.6*	9.3*	-1	4	7	135*	42*
CC(=O)Nc1cccc(NC(=O)Nc2cccc(F)c2)c1	-1	3	-1	-1	0	2	·	·
Cc1ccccc1/C=N/Nc1ncnc2nc[nH]c12	0	1	8.4*	-1	0	1	64*	21*
CC(=O)Nc1ccc2c(c1)CCCC2	-1	-1	2	-1	0	-2	·	·
COc1ccccc1-c1cccc2c3c([nH]c12)[C@@H]1C[C@H]2[C@@H](CN1CC3)[C@H](C)ON2C	-1	·	·	-1	0	1	·	·
Cc1nc(/N=C(\N)NC(=O)c2ccccc2)nc2ccccc12	·	0	8.3*	·	·	·	97*	33*
O=C(Nc1ccc(F)cc1F)c1cc(-c2ccc(Cl)cc2)nc2ccccc12	-1	·	·	-1	0	1	·	·
CCN(CC)c1ccc(/C=N/NC(=O)Nc2ccccc2)cc1	4	2	3	0	2	11*	·	·
COc1ccc(S(=O)(=O)NC(=O)C2(C)CCN2C(=O)Cc2cc(C)cc(C)c2)cc1OC (stereo unspecified)	0	·	1	-1	2	-2	·	·
CCNC(=O)Nc1ccc2c(c1)C(=O)N(C)[C@H]1CC[C@H](CC(=O)N[C@H](C)c3ccccc3)O[C@@H]1CO2	1	·	·	-1	0	1	·	·
CCOC(=O)/C(=N\Nc1ccc(Cl)cc1)c1csc(Nc2ccccc2)n1	0	-1	8.0*	-1	1	1	34*	24*
CCOC(=O)c1cc(C(=O)NCc2ccc(Cl)cc2Cl)nn1C	-1	2	0	-2	0	2	·	·
CC(C)n1c(NCc2nc3ccccc3n2C)nc2ccccc21	0	1	-3	0	0	1	·	·
CCN(C[C@H]1N[C@@](CC)(C(=O)OC)[C@H]2C(=O)N(Cc3ccccc3)C(=O)[C@@H]12)S(=O)(=O)c1ccc(C)cc1	-1	0	10*	-1	-1	-2	11	8.1*
COC(=O)N/N=C/c1ccc(-c2cccc(Cl)c2)o1	-1	0	2	-1	1	0	·	·
O=C(NC1CCCCN(Cc2ccc(OC(F)(F)F)cc2)C1=O)c1ccc(F)c(F)c1 (stereo unspecified)	0	·	·	-1	0	3	·	·
C=CCOC(=O)C1=C(C)N=c2sc(=C3C(=O)N(CC(=O)O)c4ccccc43)c(=O)n2C1c1ccc(OC)cc1 (stereo unspecified)	0	·	·	0	0	-3	·	·
CNc1nc(N)c([N+](=O)[O-])c(NCc2ccccc2)n1	-1	0	17*	-2	-1	-1	87*	32*
SMILES	hcDAF-12 act	DAX1 inh-1	FXN GAA850 act	ssDAF12 agonist	DAX1 inh-2	hgDAF12 agonist	GAA30 FXN cntr	GAA850 confirm
CC(C)CN(CC(C)C)C(=O)c1ccc2c(c1)NC(=O)C(C)(C)O2	-2	·	·	-1	0	-2	·	·
Cc1sc2ncnc(SCC(=O)NNC(=O)c3ccco3)c2c1C	-2	0	-1	-1	0	-1	·	·
O=C(Cn1ncc(Cl)c(Cl)c1=O)c1ccc2c(c1)OCCO2	-1	2	8.6*	-1	-2	-5	8	18*
CC(=O)c1ccc(NC(=O)Nc2ccncc2)cc1	-1	-2	3	-1	0	7	·	·
O=C(OCCN1CCN(C2CN(Cc3cn(Cc4ccc([N+](=O)[O-])cc4)nn3)S(=O)(=O)C2)CC1)c1cc2ccccc2o1 (stereo unspecified)	1	·	·	-1	-1	-2	·	·
C=C1CCN([C@@H](CC(C)C)C(=O)Nc2ccc(OC)cc2)S(=O)(=O)c2ccccc21	-1	-1	14*	-1	0	-3	22*	11*
COc1nc(N)nc(NC23CC4CC(CC(C4)C2)C3)n1	-3	-1	9.2*	-1	1	1	57*	20*
O=C1N/C(=C/c2ccc(N3CCOCC3)o2)C(=O)N1c1ccccc1	1	-2	11*	-1	-1	0	54*	19*
CSc1nc(N)nc(SC2C=CCCC2)c1C#N (stereo unspecified)	-2	0	13*	-1	0	1	41*	22*
Nc1ccccc1Nc1cc(-c2ccccc2)[nH]n1	6.0*	1	9.3*	-1	2	10	92*	54*
O=C(OCc1cn(Cc2ccccc2C(F)(F)F)nn1)N1CCOCC1	-1	·	·	-1	0	3	·	·
O=C(N/N=C/c1ccc(O)cc1)c1cccc(C(F)(F)F)c1	2	-1	0	-1	0	1	·	·
